# Laboratory results reported in PubChem BioAssay (EPA / NIEHS).
# Active and inactive are the calls of the source. The calls were made as follows: active = hit-call score of the fitted dose curve at least 0.9, where 1 is the maximum; inactive = score below 0.9.
# Tests used:
# [1] = biological target: Transcription factor E2F1 (Homo sapiens) (UniProt Q01094); experiment: ATG_E2F_CIS: Attagene CIS-FACTORIAL HepG2 Assay for human E2F Transcription Factor 1 (AID 2282935); conditions: HepG2 Attagene cis-reporter, E2F reporter RNA transcripts; actives raise or lower the signal
# Chain of Transcription factor E2F1 (Homo sapiens) (Q01094 whole entry, looked up): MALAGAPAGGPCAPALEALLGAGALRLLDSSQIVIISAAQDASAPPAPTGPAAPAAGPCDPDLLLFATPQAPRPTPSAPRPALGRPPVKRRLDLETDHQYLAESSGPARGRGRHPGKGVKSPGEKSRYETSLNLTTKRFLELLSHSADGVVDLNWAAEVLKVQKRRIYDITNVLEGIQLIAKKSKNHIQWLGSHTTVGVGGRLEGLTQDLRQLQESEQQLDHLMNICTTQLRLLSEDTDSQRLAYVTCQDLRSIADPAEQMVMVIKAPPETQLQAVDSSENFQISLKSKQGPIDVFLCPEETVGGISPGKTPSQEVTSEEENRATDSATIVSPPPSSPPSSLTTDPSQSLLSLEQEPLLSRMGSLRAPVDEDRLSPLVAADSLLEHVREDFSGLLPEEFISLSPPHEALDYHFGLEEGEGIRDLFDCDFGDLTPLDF
# Method in brief: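 Liver-derived HepG2 cells expressing transfected promoter-driven reporter units received test chemical for 24 hours. Signal gains or losses were fitted bidirectionally against DMSO.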
# [2] = ATG_E_Box_CIS: Attagene CIS-FACTORIAL HepG2 Assay for human Enhancer Box (E-box) (AID 2282936); conditions: HepG2 E-box cis-reporter transcription, actives raise or lower the signal
# Method in brief: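 In this cell-based setup, HepG2 cells bearing transfected promoter-driven reporter units were exposed to chemicals for 24 h; reporter transcripts were amplified, 6-FAM-labelled, cut with HpaI and sized by capillary electrophoresis.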
# [3] = ATG_M_61_CIS: Attagene CIS-FACTORIAL HepG2 Assay for M61 Transcription Factor (Internal Marker) (AID 2282937); conditions: HepG2 Attagene CIS-FACTORIAL M61 internal marker reporter; actives raise or lower the signal
# Method in brief: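 Transfect HepG2 with MRTUs; dose 24 h; isolate RNA; reverse-transcribe with DNase I treatment; PCR-amplify, FAM-label and cut with HpaI for 2 h at 37 C; resolve by CE. Bidirectional fitting against DMSO.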
# [4] = ATG_EGR_CIS: Attagene CIS-FACTORIAL HepG2 Assay for human Early Growth Response 1 (EGR1) (AID 2282938); conditions: HepG2 Attagene CIS-FACTORIAL EGR reporter mRNA; actives raise or lower the signal
# Method in brief: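 After a 24 h treatment of transiently transfected HepG2 cells, total RNA was reverse-transcribed and reporter sequences PCR-amplified, labelled and run on capillary electrophoresis. Reporters sit under cis-regulatory promoters sensing endogenous factors.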
# [5] = ATG_M_19_CIS: Attagene CIS-FACTORIAL HepG2 Assay for M19 Transcription Factor (Internal Marker) (AID 2282939); conditions: HepG2 Attagene CIS-FACTORIAL M19 internal marker reporter; actives raise or lower the signal
# Method in brief: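 Readout: fluorescent reporter-transcript fragments by capillary electrophoresis after RT-PCR. Human HepG2 liver cells carried transfected MRTU constructs reporting endogenous transcription-factor activity; exposure 24 h. Gain or loss of signal fitted relative to DMSO.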
# [6] = ATG_ERE_CIS: Attagene CIS-FACTORIAL HepG2 Assay for Estrogen Response Element (ERE) (AID 2282940); conditions: HepG2 ERE cis-reporter, Attagene RNA transcript; actives raise or lower the signal
# Method in brief: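 Readout: reporter mRNA induction by RT-PCR, FAM-labelled primer extension, HpaI digestion and capillary electrophoresis, 24 h after dosing transfected HepG2 cells. Endogenous transcription factors act on cis-element-regulated reporters. Gain or loss fitted against DMSO.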
# [7] = ATG_Ets_CIS: Attagene CIS-FACTORIAL HepG2 Assay for human Erythroblast Transformation Specific (ETS) (AID 2282941); conditions: HepG2 ETS cis-reporter transcription, actives raise or lower the signal
# Method in brief: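 Endogenous transcription factor activity read as reporter mRNA via RT-PCR and capillary electrophoresis, with gain or loss fitted bidirectionally against DMSO. Human HepG2 liver cells, transiently transfected CIS reporter constructs, 24 h exposure.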
# [8] = biological target: Hepatocyte nuclear factor 3-beta (Homo sapiens) (UniProt Q9Y261); experiment: ATG_FoxA2_CIS: Attagene CIS-FACTORIAL HepG2 Assay for human Forkhead box A2 (FOXA2) (AID 2282942); conditions: HepG2 cis-reporter transcription factor activity, 24 h; actives raise or lower the signal
# Chain of Hepatocyte nuclear factor 3-beta (Homo sapiens) (Q9Y261 whole entry, looked up): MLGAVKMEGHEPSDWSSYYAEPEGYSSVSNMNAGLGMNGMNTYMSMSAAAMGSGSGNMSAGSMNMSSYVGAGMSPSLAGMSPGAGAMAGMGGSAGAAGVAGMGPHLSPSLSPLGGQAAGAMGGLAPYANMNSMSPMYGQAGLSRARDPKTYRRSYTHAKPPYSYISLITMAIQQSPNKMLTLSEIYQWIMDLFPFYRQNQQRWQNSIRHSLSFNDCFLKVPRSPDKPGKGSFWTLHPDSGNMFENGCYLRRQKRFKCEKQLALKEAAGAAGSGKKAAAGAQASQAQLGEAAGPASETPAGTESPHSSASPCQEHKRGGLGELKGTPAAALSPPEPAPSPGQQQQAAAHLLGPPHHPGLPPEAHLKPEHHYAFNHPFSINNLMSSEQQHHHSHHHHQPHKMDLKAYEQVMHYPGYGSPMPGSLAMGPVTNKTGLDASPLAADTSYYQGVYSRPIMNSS
# Method in brief: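 24 h dosing of HepG2 bearing cis-reporter constructs; mRNA readout by RT-PCR/CE fluorescence; bidirectional fit, DMSO baseline.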
# [9] = ATG_FoxO_CIS: Attagene CIS-FACTORIAL HepG2 Assay for human Forkhead box O (FoxO) (AID 2282943); conditions: HepG2 Attagene cis-reporter, FoxO element, mRNA; actives raise or lower the signal
# Method in brief: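 Transfected HepG2 reporter cells exposed to test chemical for 24 h; reporter RNA measured by reverse transcription, PCR and fluorescent capillary electrophoresis; curves fitted for increases and decreases against DMSO.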
# [10] = ATG_GATA_CIS: Attagene CIS-FACTORIAL HepG2 Assay for human GATA Binding Protein (AID 2282944); conditions: HepG2 GATA cis-element reporter, Attagene multiplex mRNA; actives raise or lower the signal
# Method in brief: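 Read-out: fluorescent reporter mRNA fragments resolved by capillary electrophoresis after RT-PCR. Human liver HepG2 cells carried transiently transfected cis-regulated reporter constructs; chemicals incubated 24 h; gain or loss of signal fitted relative to DMSO.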
Structure (SMILES),outcome [1],outcome [2],outcome [3],outcome [4],outcome [5],outcome [6],outcome [7],outcome [8],outcome [9],outcome [10],AC50 [6],AC50 [4],AC50 [5],AC50 [9],AC50 [10],AC50 [2],AC50 [7]
NCCO,inactive,inactive,inactive,inactive,inactive,inactive,inactive,inactive,inactive,inactive,,,,,,,
OC[C@@H](O)[C@@H](O)[C@H](O)[C@H](O)CO,inactive,inactive,inactive,inactive,inactive,inactive,inactive,inactive,inactive,inactive,,,,,,,
CC(=O)C(C)=CC1C(C)=CCCC1(C)C (stereo not given),inactive,inactive,inactive,inactive,inactive,,inactive,inactive,inactive,inactive,33.4 µM (active),,,,,,
CC1=C(/C=C/C(C)=C/C=C/C(C)=C/CO)C(C)(C)CCC1,inactive,inactive,inactive,,,,inactive,inactive,,,4.13 µM (active),80.7 µM (active),172 µM (active),167 µM (active),166 µM (active),,
CCCCc1ccc2c(n1)[C@@H](c1ccc(OC)cc1C[C@H](C)C(=O)O)[C@H](C(=O)O)[C@H]2c1ccc2c(c1)OCO2,inactive,inactive,inactive,inactive,inactive,inactive,inactive,inactive,inactive,inactive,,,,,,,
C=CCc1ccc(O)c(OC)c1,inactive,inactive,inactive,inactive,inactive,inactive,inactive,inactive,inactive,inactive,,,,,,,
CC(CO)OC(C)CO (stereo not given) (tested in a mixture with another compound),inactive,inactive,inactive,inactive,inactive,inactive,inactive,inactive,inactive,inactive,,,,,,,
Cc1cccc([N+](=O)[O-])c1C,inactive,inactive,inactive,inactive,inactive,inactive,inactive,inactive,inactive,inactive,,,,,,,
CCCCCCC(=O)OCC,inactive,inactive,inactive,inactive,inactive,,inactive,inactive,inactive,inactive,34.7 µM (active),,,,,,
C=CCOC(=O)c1ccccc1C(=O)OCC=C,inactive,inactive,inactive,inactive,inactive,inactive,inactive,inactive,inactive,inactive,,,,,,,
CCc1c(C(=O)NN2CCCCC2)nn(-c2ccc(Cl)cc2Cl)c1-c1ccc(Br)cc1,inactive,inactive,inactive,,inactive,,inactive,inactive,inactive,inactive,6.06 µM (active),3.12 µM (active),,,,,
Cc1nc(C)nc(N2C[C@@H](C)N(c3ccnc([C@@H](C)O)n3)[C@@H](C)C2)n1,inactive,inactive,inactive,inactive,inactive,inactive,inactive,inactive,inactive,inactive,,,,,,,
CNCc1cc(F)ccc1Oc1ccc(Cl)c(Cl)c1,inactive,inactive,inactive,inactive,inactive,inactive,inactive,inactive,inactive,inactive,,,,,,,
Nc1ccc2c(c1)C(=O)c1ccccc1C2=O,inactive,inactive,inactive,inactive,inactive,,inactive,inactive,inactive,inactive,7.14 µM (active),,,,,,
Cc1c(C(=O)O)c(O)cc2c1C(=O)c1c(O)c([C@@H]3O[C@H](CO)[C@@H](O)[C@H](O)[C@H]3O)c(O)c(O)c1C2=O,inactive,inactive,inactive,inactive,inactive,inactive,inactive,inactive,inactive,inactive,,,,,,,
COc1cc(-c2nc(NC(=O)c3cc4cc(C)cc(C)c4n3CC(=O)O)sc2CCC2CCCCC2)c(OC)cc1Cl,inactive,,inactive,,inactive,inactive,,inactive,inactive,inactive,,9.13 µM (active),,,,25.6 µM (active),32.2 µM (active)
CCCCC(CC)COC(=O)CC(C(=O)OCC(CC)CCCC)S(=O)(=O)O (stereo not given),inactive,inactive,inactive,inactive,inactive,inactive,inactive,inactive,inactive,inactive,,,,,,,
CCCCCC(=O)O,inactive,inactive,inactive,inactive,inactive,inactive,inactive,inactive,inactive,inactive,,,,,,,
CCCc1cc(=O)[nH]c(=S)[nH]1,inactive,inactive,inactive,inactive,inactive,,inactive,inactive,inactive,inactive,4.56 µM (active),,,,,,
COc1cccc2c1C(=O)c1c(O)c3c(c(O)c1C2=O)C[C@@](O)(C(=O)CO)C[C@@H]3O[C@H]1C[C@H](N)[C@H](O)[C@H](C)O1,inactive,,inactive,,inactive,inactive,inactive,inactive,,inactive,,2.04 µM (active),,0.543 µM (active),,1.85 µM (active),
COCCOC[C@H](CC1(C(=O)NC2CCC(C(=O)O)CC2)CCCC1)C(=O)Oc1ccc2c(c1)CCC2 (stereo not given in full),inactive,inactive,inactive,inactive,inactive,inactive,inactive,inactive,inactive,inactive,,,,,,,
